From the supplement of paper PMC6555819 come the findings set out here.

The subject of the assay is PXR:RXRa (NR concentration 270 nM, RXRa partner concentration 90 nM). The experiment in a line: PBM binding z-score (relative to random genomic background probes); higher = stronger binding; sequences stand for … in GC…GCGATTGACAGCGTAGAATGAAGG
An outline of the steps: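 Regression normalization was applied to scanned fluorescence from custom Agilent 4×180K protein-binding microarrays. Before scanning, arrays were incubated 1 h with ligand-free nuclear receptor dimers, and binding was detected with antibodies against each partner (one per run). Binding z-scores use the random background probes as reference.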
In turn, CCTCCTAGGTCATGGTCAGCTAATCTACAGTATG displayed a PBM binding z-score of 1.77.

In turn, CCAGACAGGTGAAAGGTAACACAGTCTGGTACGC showed a PBM binding z-score of 1.29.

Turning to AGAACGAGGGCAATGAGTTGATAGCGCGGGTGGC, the PBM binding z-score came out at 1.62.

For ATATGTAGGTTATCGGGTCAATCAGTTTGCGCAT, the PBM binding z-score worked out at 3.64.

On to ACAGACAGATGAGTGAAGGTAACTCAGCTGGACG, for which the PBM binding z-score is -0.0478.

The sequence GCAGACAGGTGAAAAGCAGGTAACTCAGGGTGGC returned a PBM binding z-score of -0.441.

Sequence TCGAGTAGGTTACCAAGGGGGCATTCAGCTTTCT yielded a PBM binding z-score of 2.98.

GCGACTGGGGCAAAGCAGGTTACCAAAAGGTTGG registered a PBM binding z-score of 0.48.

Sequence ATATGTAGGTTACATCCAGGTCATTCAGGCTATG had a PBM binding z-score of 3.82.

As to CCTACTGGGCCAAATGTCATTGATTCCAATGCTC, the PBM binding z-score was -0.184.

ACTGTTAGTTGACTTAGGGCAACCGATACGACGC displayed a PBM binding z-score of 0.277.

ATCTAAAGGTCGAGGTGAGTATAGAGAAAGGGAA yielded a PBM binding z-score of 2.7.

The sequence CCTAGTTGGTCAAGGGCACACACGCTATAGGTAC came in with a PBM binding z-score of 0.512.

On to TCTTGTAGATCAACAGGAGGCTAAGAAAGATCGA, for which the PBM binding z-score was -0.24.

As for TCATATAGGTAAACAGGTGAAAATCCGTAAGTTA, the PBM binding z-score came out at 1.18.

The sequence CGTCCAAGGTCTATGCTAGGTCAGTGAAAGCATT had a PBM binding z-score of 0.421.

CGTCCAAGGTCAAGGTCAGTGGAAGAGACTCGAA: the PBM binding z-score came out at 4.68.

As for AGAATGAGGTTATTAAGTTCAGGGAATTGCGGTC, the PBM binding z-score came to 5.65.

Turning to CCTTACGGGTCACTCCAGGTAATAGCATCGGAGT, the PBM binding z-score worked out at 3.63.

Take ATCGAAAGGACGACGAGGTGAGTATACACCGTTT: the PBM binding z-score was -0.109.

For the sequence CGTCCAAGGTCATAGGAGGTCAGTGAAGACAGAT, the PBM binding z-score was found to be 6.64.

As to GATACAGGGTCAAGGCCAGAGAACGCGTATTGAT, the PBM binding z-score came to 3.71.

TCTATTAGTTGAAAGGCAACCGACGAGTCCGTTT gave a PBM binding z-score of 0.694.

Turning to CCGACTGGGGCAAAGGTTACCATCCTCAGTACGA, the PBM binding z-score is 2.56.

For TCTTGTAGATCAAGCAGGATAAGAAAGCCTGAGT, the PBM binding z-score is -0.0334.

Sequence AGACCGAGGGCACGCTGAGTTGATAGCAGAGTAG had a PBM binding z-score of 1.52.

TCTAGTTGGTCACCGAGGTCACACACGACGGGTA yielded a PBM binding z-score of 5.31.

Take CGTGCAAGGTCAGCAGGTCAGTGAAAGCGACGTG: the PBM binding z-score came to 3.87.

Sequence CCTCGCAGGACAACAGGAGGTCAGAGCTGCCAGA returned a PBM binding z-score of 1.89.

Sequence ATCTCTAGATAAAAGTTCAGTGAATCCCGAGGAT had a PBM binding z-score of 1.57.

Regarding CCTAGCAGGCCAGGGTCAATCAAGCATTTCGCTT, the PBM binding z-score turned out to be 3.43.

Turning to TCTTGTACATCAAAGGTTAAGAAAGCCGAAGCCT, the PBM binding z-score is 1.73.

ACTATTAGTTGAGACGAGGGCAACCGTTAGGTTG returned a PBM binding z-score of 1.36.

Turning to AGAATGAGGTTATTAAGATCAGGCAATTGCGGTC, the PBM binding z-score stood at 1.2.

GCATATAGATAATACAAGGTGAAAGTCCGATTGT registered a PBM binding z-score of 0.197.

Sequence GCTTGTAGATCAAGGTTAGGAAAGACTAAGCTAA showed a PBM binding z-score of -0.276.

Sequence AGAATGATGTTATTAAGATCAGGGAATTGCGGTC returned a PBM binding z-score of -0.0155.

The sequence CCGACTGGGGCAAAGGTTACCATTCTCAGTACGA returned a PBM binding z-score of 2.41.

Turning to ATATGTAGGTTATCGGGTCATTTAGTTTGCGCAT, the PBM binding z-score is 3.33.

With TCATATAGGTAAATGCTAGGTTAAAGTCCGATCT, the PBM binding z-score worked out at 0.98.
